PubChem BioAssay
Values without a mark were called inactive.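 Rule for the calls, unless noted: active = fluorescence slope after compound addition differing from the mean of all screened samples at 99.7% confidence, in either direction; inactive = the rest.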

Molecular target: Voltage-gated potassium channel subunit beta-2 (Rattus norvegicus) (UniProt P62483)
Assay: enhancers of rat Kvbeta2 NADPH turnover – biochemical, NADPH fluorescence, primary screen (AID 623;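 active = NADPH fluorescence slope more negative than the mean of all samples by about 3 SD, 99.7% confidence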;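 note: fluorescence intensity change per second fitted from 20 to 320 s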)
Details: Recombinant KvBeta, NADPH fluorescence decrease slope, 10 min; at 10 µM; stronger effect = lower value

Chain of Voltage-gated potassium channel subunit beta-2 (Rattus norvegicus) (P62483 whole entry, looked up): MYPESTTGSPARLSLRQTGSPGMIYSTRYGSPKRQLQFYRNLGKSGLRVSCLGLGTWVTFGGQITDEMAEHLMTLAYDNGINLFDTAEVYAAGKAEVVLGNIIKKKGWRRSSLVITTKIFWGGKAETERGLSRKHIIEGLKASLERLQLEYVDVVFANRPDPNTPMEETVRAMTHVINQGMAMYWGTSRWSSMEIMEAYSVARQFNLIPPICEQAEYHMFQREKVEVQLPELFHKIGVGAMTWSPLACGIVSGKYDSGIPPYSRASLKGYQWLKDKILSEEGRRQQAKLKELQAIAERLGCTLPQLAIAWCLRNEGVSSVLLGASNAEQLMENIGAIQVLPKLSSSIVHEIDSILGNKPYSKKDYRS

Compound	NADPH fluorescence slope
O=C(NC1=NCCS1)c1nc(-c2ccccc2)n(-c2ccccc2)n1	-4.9e-05
CN(C)/C=N/c1ncnc2c1cnn2-c1ccc(C(F)(F)F)cn1	-4.6e-05
Cc1cc(=O)n(CCO)c(O)c1C#N	8.2e-06
CC(=O)c1ccc(OCC(O)CN2CCN(CCO)CC2)cc1 (stereo not drawn)	-2.9e-05
C=CCNC(=O)CSc1nc2sc(C)c(C)c2c(=O)[nH]1	-3.3e-05
O=S(=O)(NCc1cn2ccsc2n1)c1ccc2c(c1)OCCO2	-3.9e-05
CC(=O)C(Sc1ncnc2c1nnn2-c1ccc(F)cc1)C(=O)N(C)C (stereo not drawn)	-1.7e-05
CCOCCc1nnc(NC(=O)c2ccc(OC)c(OC)c2)s1	-4.8e-05
CCCCNC(=O)CSc1nc2ccc(N3CCOCC3)cc2c(=O)n1CCc1ccccc1	-1.2e-05
CC(=O)c1ccc(OC(=O)c2cccs2)cc1	-1.8e-05
Cn1nnnc1SCC(=O)N1CCN(c2cccc(Cl)c2)CC1	-2.9e-06
COc1cc(C(c2sc3nc(C)nn3c2O)N2CC(C)CC(C)C2)cc(OC)c1OC (stereo not drawn)	-0.00015
O=C1C2C3C=CC(C3)C2C(=O)N1c1cccc(N2C(=O)C3C4C=CC(C4)C3C2=O)n1 (stereo not drawn)	-1.2e-05
O=C(Nc1ccc(Cl)cc1C(=O)O)c1ccc2c(c1)C(=O)N(Cc1ccco1)C2=O	-4.3e-05
COc1cccc(Oc2cnc(N)nc2-c2ccc(OC)cc2O)c1	-5.9e-05
CCCC1(C(=O)OC)NC(c2cc(OC)c(OC)c(OC)c2)C2C(=O)N(CC)C(=O)C21 (stereo not drawn)	3.3e-05
CCN(Cc1cc2ccccc2[nH]c1=O)S(=O)(=O)c1ccccc1	1.2e-05
CCOC(=O)c1sc2nc(SCC(=O)NCc3ccco3)n(Cc3ccccc3)c(=O)c2c1C	-2.2e-05
O=C(c1cc2cc(Cl)cc(Cl)c2oc1=O)N1CCOCC1	-6.7e-05
Cc1ccc2nc(NCCCN3CCOCC3)c(C=NCCCN3CCOCC3)c(=O)n2c1	-5.9e-05

Compound	NADPH fluorescence slope
O=C(NCN1CCCCC1)c1cnccn1	-8.7e-05
Cc1ccc(N=Cc2ccc(O)cc2O)cc1F	-0.000134
Cn1c2ccc(F)cc2c2ncn(CCN3CCOCC3)c(=O)c21	-1.5e-05
CCOC(=O)c1ccc(NC(=O)CSC2=NC(=O)C(CC)C(=O)N2)cc1 (stereo not drawn)	2.6e-05
N#CCCn1ccc(NC(=O)c2ccc(Cl)cc2)n1	-6.3e-05
CCN(CC)Cc1c(C(=O)OC)nnn1-c1nonc1N	-0.000189
CCN1CCN(Cc2nc3c(c(=O)n(C)c(=O)n3C)n2CC(=O)c2ccccc2)CC1	-3e-05
CC(=O)N(C)C1(c2nnnn2CCOC(=O)Nc2ccc(Cl)cc2)CCCCC1	-3.1e-05
COCCn1nnnc1CN(Cc1cccnc1)Cc1cc2cc(OC)ccc2[nH]c1=O	-3.4e-05
CCOc1cccc(-n2nnnc2-c2ccc(OC)cc2)c1	-1.5e-05
COc1ccc(N2CCN(C(c3cccs3)c3nnnn3C3CCCC3)CC2)cc1 (stereo not drawn)	-1.5e-08
CCS(=O)(=O)N1CCCC(C(=O)NCCc2ccc(OC)c(OC)c2)C1 (stereo not drawn)	4.5e-06
CC(=O)Nc1ccc(S(=O)(=O)NCC(C)NS(=O)(=O)c2ccc(NC(C)=O)cc2)cc1 (stereo not drawn)	4.4e-05
Cc1nc2ncnn2c(N2CCC(C(=O)NC3CCCC3)CC2)c1Cc1ccccc1	-0.000271
c1ccc(-n2cnc3cc(NCc4ccccn4)ccc32)cc1	-4.4e-05
Cc1nn(-c2ccc(F)cc2)c2sc(C(=O)N3CCCCCC3)cc12	-3.1e-05
O=C(Nc1ccccc1-c1ccccc1)NC1CCN(CC(=O)N2CCOCC2)CC1	-7.3e-05
Cc1ccccc1-c1nc(CN2CCC(C(=O)NC3CCN(Cc4ccccc4)CC3)CC2)c(C)o1	-3e-05
Cc1[nH]c(C(=O)N2CCCCC2)c(C)c1C(=O)NC1CCCCC1	2.6e-05

Molecular target: Alpha-2C adrenergic receptor (Homo sapiens) (UniProt P18825)
Sequence (P18825 whole entry, looked up): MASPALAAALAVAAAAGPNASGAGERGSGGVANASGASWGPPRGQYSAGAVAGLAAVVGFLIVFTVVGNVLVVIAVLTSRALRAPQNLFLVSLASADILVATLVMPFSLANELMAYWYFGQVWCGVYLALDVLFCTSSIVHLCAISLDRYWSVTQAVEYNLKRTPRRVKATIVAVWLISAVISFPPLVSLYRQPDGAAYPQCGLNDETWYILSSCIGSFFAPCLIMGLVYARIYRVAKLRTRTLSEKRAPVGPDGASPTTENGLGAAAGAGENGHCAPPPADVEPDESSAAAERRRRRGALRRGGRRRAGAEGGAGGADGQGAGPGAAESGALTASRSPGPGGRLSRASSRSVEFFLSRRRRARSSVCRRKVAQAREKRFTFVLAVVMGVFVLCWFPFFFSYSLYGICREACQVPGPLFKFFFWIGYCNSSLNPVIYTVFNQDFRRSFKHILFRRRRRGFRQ
Assay: compounds altering alpha2C-coupled GIRK flux – cell-based, HEK293 alpha2C/GIRK1/2, thallium flux, primary screen (AID 624);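 note: slope of fluorescence ratio to pre-addition baseline per second over 15 to 24 s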
Details: thallium flux BTC fluorescence, at 10 µM, actives lie on both sides

Compound	slope
O=C(NC1=NCCS1)c1nc(-c2ccccc2)n(-c2ccccc2)n1	0.00535
CN(C)/C=N/c1ncnc2c1cnn2-c1ccc(C(F)(F)F)cn1	0.0102
Cc1cc(=O)n(CCO)c(O)c1C#N	0.00309
CC(=O)c1ccc(OCC(O)CN2CCN(CCO)CC2)cc1 (stereo not drawn)	0.00738
C=CCNC(=O)CSc1nc2sc(C)c(C)c2c(=O)[nH]1	0.00731
O=S(=O)(NCc1cn2ccsc2n1)c1ccc2c(c1)OCCO2	0.00564
CC(=O)C(Sc1ncnc2c1nnn2-c1ccc(F)cc1)C(=O)N(C)C (stereo not drawn)	0.00752
CCOCCc1nnc(NC(=O)c2ccc(OC)c(OC)c2)s1	0.00549
CCCCNC(=O)CSc1nc2ccc(N3CCOCC3)cc2c(=O)n1CCc1ccccc1	0.00671
CC(=O)c1ccc(OC(=O)c2cccs2)cc1	0.00631
Cn1nnnc1SCC(=O)N1CCN(c2cccc(Cl)c2)CC1	0.00492
COc1cc(C(c2sc3nc(C)nn3c2O)N2CC(C)CC(C)C2)cc(OC)c1OC (stereo not drawn)	0.00579
O=C1C2C3C=CC(C3)C2C(=O)N1c1cccc(N2C(=O)C3C4C=CC(C4)C3C2=O)n1 (stereo not drawn)	0.00682
O=C(Nc1ccc(Cl)cc1C(=O)O)c1ccc2c(c1)C(=O)N(Cc1ccco1)C2=O	0.00498
COc1cccc(Oc2cnc(N)nc2-c2ccc(OC)cc2O)c1	0.00372
CCCC1(C(=O)OC)NC(c2cc(OC)c(OC)c(OC)c2)C2C(=O)N(CC)C(=O)C21 (stereo not drawn)	0.0052
CCN(Cc1cc2ccccc2[nH]c1=O)S(=O)(=O)c1ccccc1	0.00647
CCOC(=O)c1sc2nc(SCC(=O)NCc3ccco3)n(Cc3ccccc3)c(=O)c2c1C	0.00701
O=C(c1cc2cc(Cl)cc(Cl)c2oc1=O)N1CCOCC1	0.0058
Cc1ccc2nc(NCCCN3CCOCC3)c(C=NCCCN3CCOCC3)c(=O)n2c1	0.00509

Compound	slope
O=C(NCN1CCCCC1)c1cnccn1	0.00561
Cc1ccc(N=Cc2ccc(O)cc2O)cc1F	0.00518
Cn1c2ccc(F)cc2c2ncn(CCN3CCOCC3)c(=O)c21	0.00608
CCOC(=O)c1ccc(NC(=O)CSC2=NC(=O)C(CC)C(=O)N2)cc1 (stereo not drawn)	0.00682
N#CCCn1ccc(NC(=O)c2ccc(Cl)cc2)n1	0.00607
CCN(CC)Cc1c(C(=O)OC)nnn1-c1nonc1N	0.00521
CCN1CCN(Cc2nc3c(c(=O)n(C)c(=O)n3C)n2CC(=O)c2ccccc2)CC1	0.00683
CC(=O)N(C)C1(c2nnnn2CCOC(=O)Nc2ccc(Cl)cc2)CCCCC1	0.00444
COCCn1nnnc1CN(Cc1cccnc1)Cc1cc2cc(OC)ccc2[nH]c1=O	0.00315
CCOc1cccc(-n2nnnc2-c2ccc(OC)cc2)c1	0.00569
COc1ccc(N2CCN(C(c3cccs3)c3nnnn3C3CCCC3)CC2)cc1 (stereo not drawn)	0.00587
CCS(=O)(=O)N1CCCC(C(=O)NCCc2ccc(OC)c(OC)c2)C1 (stereo not drawn)	0.00594
CC(=O)Nc1ccc(S(=O)(=O)NCC(C)NS(=O)(=O)c2ccc(NC(C)=O)cc2)cc1 (stereo not drawn)	0.0079
Cc1nc2ncnn2c(N2CCC(C(=O)NC3CCCC3)CC2)c1Cc1ccccc1	0.00426
c1ccc(-n2cnc3cc(NCc4ccccn4)ccc32)cc1	0.00529
Cc1nn(-c2ccc(F)cc2)c2sc(C(=O)N3CCCCCC3)cc12	0.00645
O=C(Nc1ccccc1-c1ccccc1)NC1CCN(CC(=O)N2CCOCC2)CC1	0.00795
Cc1ccccc1-c1nc(CN2CCC(C(=O)NC3CCN(Cc4ccccc4)CC3)CC2)c(C)o1	0.0054
Cc1[nH]c(C(=O)N2CCCCC2)c(C)c1C(=O)NC1CCCCC1	0.00631
